Results published in PubChem BioAssay (NCI).
This is part of a sample that, as a whole, favours compounds with a hit. Of some 83,000 tested, about 20% had one in any assay.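 Interpretation: 100, growth as untreated; towards 0, rising growth inhibition; 0, no net growth; 0 to -100, cell death. Compounds scoring below 10 were considered active.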 A number with no mark means an inactive call. Active and inactive are the calls of the source.

What follows are molecules tested on HL-60(TB) leukemia (assay: NCI-60 one-dose screen, 48 h (100 = growth as untreated, 0 = no growth, -100 = all killed)). Conditions: 10 µM unless noted.

| Compound | growth |
| --- | --- |
| Cl.[Pt].[c-]1ccccc1-c1ccccn1.c1ccc(P(c2ccccc2)C([PH+](c2ccccc2)c2ccccc2)[PH+](c2ccccc2)c2ccccc2)cc1 | 7.19% (active) |
| Clc1ccc2nc(-c3ccc(-c4ccc(/C=N/NC5=NCCN5)cc4)s3)cn2c1 | 98.1% |
| N#Cc1c(-c2cccc(Cl)c2)cc(-c2cccc(Cl)c2)[nH]c1=O | -11.9% (active) |
| C=CC(=O)Nc1cccc(C)c1Nc1cc(-c2cccnc2Cc2c(C)c(OC)cc(OC)c2C)ncn1 | -23% (active) |
| O=C(Nc1cccc(Cn2c(=O)[nH]c3ccc(Oc4ncccn4)cc3c2=O)c1)c1cc(Cl)cc(Cl)c1 | 98.5% |
| COc1ccc(C(=O)COc2cccc(/C=C3\Cc4ccccc4C3=O)c2)cc1 | 73.4% |
| O=C(CCN1CCCC1)Nc1ccc2c(Nc3ccc(Br)cc3)c3ccccc3nc2c1 | -54.6% (active) |
| O=C(O)CC1CCCCC1c1ccccc1 (centres undefined) | 99.9% |
| Cc1ccnc(Nc2ccc([N+](=O)[O-])c(NCCN3CCOCC3)n2)c1 | -14.9% (active) |
| FCc1nc2nc(Cl)c(Cl)nc2[nH]1 | 102% |
| O=c1c2sc3ncc(Br)cc3c2ncn1-c1cccc(Cl)c1 | 84.5% |
| CC(C)(C)CC(C)(C)Nc1c(-c2c(O)c3ccccc3oc2=O)nc2sccn12 | 99.7% |
| O=Nc1c2cccnc2n2nnc3ccc(Cl)cc3c12 | -48.7% (active) |
| CS(=O)(=O)c1nccc(-c2c(-c3cccc(OCc4ccc(F)cc4)c3)nc3sccn23)n1 | 43.7% |
